Results: PubChem BioAssay AID588323 (National Center for Advancing Translational Sciences (NCATS), 2011)
Values without a mark were called inactive. Active and inactive are the calls of the source. The call rests on the fitted dose curve; in most records, active means well fitted curve in the direction sought with a large enough effect; inconclusive means small, poorly fitted or top-dose-only effect, or another doubt; inactive means no such curve, though single readings can be large or run the other way.

Experiment: Confirmatory Assay to Find Inhibitors of T. brucei phosphofructokinase: Cytotoxictity in MRC5
Conditions: cell viability; Potency: MRC5 cytotoxicity; series mostly up to 46.1 µM; activity change, negative = cytotoxicity: at the top concentration
Description: Various species of the protozoan family Trypanosomatidae are responsible for a range of serious human diseases in tropical and subtropical areas of the world. […] Many of the disorders caused by trypanosomatids are fatal if left untreated, but most currently used drugs are inefficient and toxic.
Oxidative metabolism involving the mitochondrial tricarboxylic acid cycle and oxidative phosphorylation are repressed in these parasites, and recent RNA interference (RNAi) experiments have shown that even partial depletion of certain individual glycolytic enzymes can lead to the death of cultured parasites. One such glycolytic enzyme, phosphofructokinase (PFK), catalyzes the formation of fructose-1,6-bisphosphate (F1,6BP) and ADP from fructose-6-phosphate (F6P) and ATP, and in many metabolic circumstances makes an important contribution to the control of flux through the glycolytic pathway. As a specific glycolytic target, PFK is particularly attractive as it catalyzes the first irreversible step in glycolysis, and structural and kinetic studies have shown very substantial and essential differences from corresponding host enzymes, allowing for the discovery of parasite-selective inhibitors.
Confirmed qHTS active compounds were tested for toxicity against the MRC-5 human lung fibroblast cell lines. This line havs historically been used as representative human cells in in vitro Trypanosoma assays, and so provide a relevant surrogate for human cells in testing Tb PFK inhibitor toxicity.
NIH Chemical Genomics Center [NCGC]
NIH Molecular Libraries Probe Centers Network [MLPCN]
Assay Submitter (PI): Malcom Walkinshaw, University of Edinburg
MRC5 cells were dispensed into white solid 1536-microwell plates in 5 uL media (high glucose DMEM, 10% FBS) with a Thermo Multidrop. The plates were incubated at 37 degrees Celsius for 2 hours, and subsequently treated with compounds using the Kalypsys pin tool, delivering 23 nL of test compounds to each well. The plates were then incubated for an additional 72 hours at 37 degrees Celsius. Cytotoxicity was assessed by adding 2.5 uL of Cell-Titer Glo (Promega, Madison, WI) via Multidrop, incubating at room temperature for 10 min and reading luminescence on the Perkin Elmer ViewLux using a 1 second exposure and 1x binning. DMSO-treated cells were included as negative control, while media-only wells were used as a positive control equivalent to 100% cell toxicity for the sake of data normalization.

SMILES	Potency	activity change, negative = cytotoxicity [%]
Cc1cc(N(C)S(=O)(=O)c2ccc(NC(=O)Cc3ccc(Cl)c(Cl)c3)cc2)no1	31.5 µM (active)	–
Cc1cc(NC(=O)c2csc(NC(=O)Cc3ccc(Cl)c(Cl)c3)n2)no1	–	-17.8
COc1ccc(CC(=O)Nc2ccc(S(=O)(=O)Nc3cc(C)on3)cc2)cc1OC	–	1.47
Cc1cc(NS(=O)(=O)c2ccc(NC(=O)Cc3ccc(Cl)c(Cl)c3)cc2)no1	–	-32.7
Cc1cc(NS(=O)(=O)c2ccc(NC(=O)Cc3ccc(Cl)cc3Cl)cc2)no1	–	-0.204
Cc1cc(NS(=O)(=O)c2ccc(NC(=O)Cc3ccc(Cl)c(F)c3)cc2)no1	–	-4.95
O=C(Cc1ccc(Cl)c(Cl)c1)Nc1ccc(S(=O)(=O)O)cc1	–	0.694
Cc1cc(NS(=O)(=O)c2ccc(NC(=O)Cc3ccccc3)cc2)no1	–	-5.92
Cc1cc(NS(=O)(=O)c2ccc(N(C)C(=O)Cc3ccc(Cl)c(Cl)c3)cc2)no1	–	-5.01
Cc1cc(NS(=O)(=O)c2ccc(NC(=O)Cc3ccc4ccccc4c3)cc2)no1	–	-14
CCOC(=O)c1cccc(NS(=O)(=O)c2ccc(NC(=O)Cc3ccc(Cl)c(Cl)c3)cc2)c1	–	2.49
Cc1cc(NS(=O)(=O)c2ccc(NC(=O)Cc3cccc(Cl)c3)cc2)no1	–	4.81
Cc1cc(NS(=O)(=O)c2ccc(C(=O)NCc3ccc(Cl)c(Cl)c3)cc2)no1	–	9.63
COc1ccc(CC(=O)Nc2ccc(S(=O)(=O)Nc3cc(C)on3)cc2)cc1C	–	-11.7
O=C(Cc1ccc(Cl)c(Cl)c1)Nc1ccc(S(=O)(=O)Nc2ccn[nH]2)cc1	–	-18
Cc1cc(NS(=O)(=O)c2ccc(NC(=O)Cc3ccc(Cl)c(C(F)(F)F)c3)cc2)no1	–	-18.9
Cc1cc(NS(=O)(=O)c2ccc(NC(=O)c3ccc(Cl)c(Cl)c3)cc2)no1	–	-2.31
O=C(Cc1ccc(Cl)c(Cl)c1)Nc1ccc(S(=O)(=O)Nc2ccon2)cc1	–	-9.57
Cc1cc(NS(=O)(=O)c2ccc(NC(=O)Cc3ccc(Cl)c(Cl)c3)cc2)n(C)n1	–	-1.38
Cc1cc(NS(=O)(=O)c2ccc(NC(=O)Cc3ccc(Cl)cc3)cc2)no1	–	-2.34

SMILES	Potency	activity change, negative = cytotoxicity [%]
Cc1cc(NS(=O)(=O)c2ccc(NC(=O)C(C)(C)c3ccc(Cl)c(Cl)c3)cc2)no1	–	1.51
Cc1cc(NS(=O)(=O)c2ccc(NS(=O)(=O)Cc3ccc(Cl)c(Cl)c3)cc2)no1	–	2.37
Cc1cc(NS(=O)(=O)Cc2ccc(NC(=O)Cc3ccc(Cl)c(Cl)c3)cc2)no1	–	-0.53
O=C(Cc1ccc(Cl)c(Cl)c1)Nc1ccc(S(=O)(=O)Nc2ccccc2)cc1	–	-16.9
O=C(Cc1ccc(Cl)c(Cl)c1)Nc1ccc(S(=O)(=O)Nc2ccc(C(=O)O)cc2)cc1	–	-7.09
Cc1cc(NS(=O)(=O)c2cccc(NC(=O)Cc3ccc(Cl)c(Cl)c3)c2)no1	–	-9.42
O=C(Cc1ccc(Cl)c(Cl)c1)Nc1ccc(S(=O)(=O)Nc2cccc(C(=O)O)c2)cc1	–	0.992
Cc1cc(NS(=O)(=O)c2ccc(NC(=O)CCc3ccc(Cl)c(Cl)c3)cc2)no1	–	0.751
Cc1cc(NC(=O)c2ccc(NC(=O)Cc3ccc(Cl)c(Cl)c3)cc2)no1	–	-3.03
Cc1cc(NS(=O)(=O)c2ccc(NC(=O)Cc3ccc(C)c(F)c3)cc2)no1	–	0.152
Cc1cc(NS(=O)(=O)CCNC(=O)Cc2ccc(Cl)c(Cl)c2)no1	–	2.79
Cc1cc(N[S+](=O)([O-])c2ccc3cc(NC(=O)Cc4ccc(Cl)c(Cl)c4)ccc3c2)no1	–	-4.84
Cc1cc(NS(=O)(=O)c2ccc(NC(=O)Cc3ccc(Cl)c(Cl)c3)cc2)on1	–	-19.8
O=C(Cc1ccc(Cl)c(Cl)c1)Nc1ccc(S(=O)(=O)Nc2cncnc2)cc1	–	-26.7
Cc1cc(N[S+](=O)([O-])c2ccc(NC(=O)Cc3ccc(Cl)nc3)cc2)no1	–	-2.33
Cc1cc(NS(=O)(=O)c2ccc(NC(=O)Cc3ccc(C)c(C)c3)cc2)no1	–	-2.52
Cc1cc(NS(=O)(=O)C2CCN(C(=O)Cc3ccc(Cl)c(Cl)c3)CC2)no1	–	0.791
O=C(Cc1ccc(Cl)c(Cl)c1)Nc1ccc(S(=O)(=O)Nc2cccc(O)c2)cc1	–	-10.7
Cc1cc(NS(=O)(=O)c2ccc(NCCc3ccc(Cl)c(Cl)c3)cc2)no1	–	4.6
